Source: PubChem (several laboratories)
NR2F2 inh: NR2F2 transcriptional activity inhibitors, primary screen, cell-based, luciferase reporter, HEK293T, luminescence; HEK293T NGFI-A luciferase reporter; inhibition, % at 8.6 µM; hit rate 0.7% among 370,000; AID 686940, 2013;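 active = inhibition above a per-plate cutoff, mean inhibition of test wells between control levels plus 3 SD, cut at about 38% in these data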;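 also: cells cotransfected with COUP-TFII expression vector driving the NGFI-A reporter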
Target sequence (P24468 whole entry, looked up): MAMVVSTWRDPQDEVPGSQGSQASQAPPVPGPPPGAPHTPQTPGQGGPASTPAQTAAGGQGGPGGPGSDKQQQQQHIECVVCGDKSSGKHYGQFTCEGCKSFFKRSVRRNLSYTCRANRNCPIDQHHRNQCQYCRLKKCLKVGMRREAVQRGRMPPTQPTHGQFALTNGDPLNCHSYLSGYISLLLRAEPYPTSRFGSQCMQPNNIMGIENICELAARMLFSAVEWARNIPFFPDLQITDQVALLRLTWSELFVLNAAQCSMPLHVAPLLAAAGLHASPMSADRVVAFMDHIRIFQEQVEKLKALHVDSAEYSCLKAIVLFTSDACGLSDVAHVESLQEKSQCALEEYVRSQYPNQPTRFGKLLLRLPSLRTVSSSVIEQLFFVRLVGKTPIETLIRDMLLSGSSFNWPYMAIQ
NCOA3 inh: SRC3 coactivator transcriptional activity inhibitors, primary screen, cell-based, luminescence; HEK293 GAL4-SRC3 luciferase reporter; hit rate 0.17% among 360,000; inhibition, % at 3.6 µM; Nuclear receptor coactivator 3 (Homo sapiens), Q9Y6Q9;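 active = inhibition above a per-campaign cutoff, the mean of all compounds plus 3 SD, cut at about 60% in these data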;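 also: higher means less SRC3-driven luciferase light from the GAL4 reporter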
SRC1 inh: SRC1 coactivator transcriptional activity inhibitors, primary screen, cell-based, luminescence | Nuclear receptor coactivator 1 (Homo sapiens), Q15788 | HEK293 GAL4-SRC1 luciferase reporter | inhibition, % at 3.6 µM | hit rate 0.12% among 360,000 | AID 588354, 2011;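 active = inhibition above the campaign mean plus 3 SD, with each screening campaign given its own cutoff, cut at about 60% in these data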
Gli-Sufu antag: Gli-Sufu pathway antagonists, primary screen, luciferase luminescence, Sufu-KO-LIGHT cells, uHTS; Sufu-KO-LIGHT fibroblasts, Gli luciferase reporter luminescence; inhibition, % at 5 µM; hit rate 0.74% among 340,000;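 active = inhibition above about 55%, limit read from the data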
NR5A2 inv ag: LRH-1 (NR5A2) inverse agonists, primary screen, cell-based, luminescence, HEK293T, StAR-luciferase reporter; hit rate 0.13% among 360,000; Nuclear receptor subfamily 5 group A member 2 (Homo sapiens), O00482; AID 602396, 2012; LRH-1 transfected, 24 h; inhibition, % at 3.6 µM;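 active = inhibition above the mean inhibition of all tested compounds plus 3 SD, cut at about 73% in these data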
SRC2 inh: inhibition of GAL4-SRC2 driven luciferase reporter, primary screen, SRC2 inhibitor project, cell-based, luminescence | Nuclear receptor coactivator 2 (Homo sapiens), Q15596 | HEK293 GAL4-SRC2 luciferase reporter | inhibition, % at 9 µM | hit rate 0.17% among 370,000;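 active = inhibition above the mean inhibition of all tested compounds plus 3 SD, set per campaign, cut at about 52% in these data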
A number is an active result; i = inactive; nt = no result shown. An excerpt weighted towards active compounds, which were near 1.3% of everything screened.

SMILES	NR2F2 inh	NCOA3 inh	SRC1 inh	Gli-Sufu antag	NR5A2 inv ag	SRC2 inh
CN1CCN(c2ncnc3scc(-c4ccccc4Cl)c23)CC1	i	63	i	i	i	i
COc1ccc2[nH]c3c(c2c1)CC(C)NC3=O (centres undefined)	i	i	66.3	i	i	i
CSc1ccc(C=NNC(=O)c2cc(-c3ccc(Cl)cc3)n[nH]2)cc1	i	nt	nt	nt	nt	i
COc1ccccc1C=CC(=O)C=Cc1ccccc1OC	50	i	i	i	i	i
COc1ccc(-n2ncc3c(N4CCCCC4)ncnc32)cc1	nt	66.8	64.2	55.9	i	nt
COc1ccc(-c2[nH]ncc2-c2ccc3c(c2)OCCO3)c(O)c1	i	65	67	i	i	i
CN(Cc1ccccc1)C1=CC(=[N+]2CCCCC2)CC(C)(C)C1	75	72	61	85	84	i
CCCC(=O)NC(c1ccc(Cl)cc1Cl)c1ccc2cccnc2c1O (centres undefined)	i	i	i	89.3	i	i
Nc1nc(N)c2c(ccc3c2ccn3Cc2cccc([N+](=O)[O-])c2)n1	i	64.4	64.6	nt	i	i
CC(=O)CC[C@H]1CC[C@]2(CCCN(C(=O)C(C)(C)C)C2)O1	i	nt	nt	nt	nt	i
CC(=O)NC(c1ccc(Cl)cc1Cl)c1ccc2cccnc2c1O (centres undefined)	i	i	i	87.0	88.1	i
COc1cccc(/C=N/NC(=O)c2cc3cc([N+](=O)[O-])ccc3s2)c1O	i	i	i	76.9	i	i
CC1=C(C(=O)Nc2cc(C(=O)NCc3ccccc3)ccc2C)SCCO1	i	i	i	nt	i	i
CC[C@@H](CCCc1ccc(OC)cc1)CCC(=O)N(c1ccccc1)c1ccccc1	i	nt	nt	nt	nt	i
S=c1[nH]nc(C2CCCCC2)n1/N=C/c1ccncc1	i	69	71	i	i	i
O=C1OCC2=C1C(c1ccc(F)cc1)c1cc3c(cc1N2)OCCO3 (centres undefined)	i	i	i	57.0	i	i
Cc1ccc(NCCN(C)C)c2c(=O)c3cc(O)ccc3sc12	i	i	64.0	66.2	i	i
COc1cccc(N2CCN(c3c(C#N)c(C(F)(F)F)nn3C)CC2)c1	51	i	i	i	i	i
COc1ccc(S(=O)(=O)N2CCOCC2)cc1NC(=O)CCNC(=O)c1ccc(Br)cc1	i	i	i	i	82	57
S=C(NCc1ccccn1)NN=Cc1ccccn1	i	i	i	73.5	i	i
O=C(NCCO)c1cc2ccccc2cc1O	i	i	i	i	i	i
Cc1ccc(N(CC(=O)Nc2cc(C)cc(C)c2)S(=O)(=O)c2c(C)noc2C)cc1	i	i	i	68	i	i
Cc1ccc(NS(=O)(=O)c2ccc(-c3cnc(C4CC4)o3)cc2)cc1	i	i	i	i	i	i
COc1cc(O)c(C(CC(=O)N2CC(C)OC(C)C2)c2ccc3c(c2)OCO3)c(OC)c1 (centres undefined)	i	nt	nt	nt	nt	nt
O=C(c1ccc2c(=O)n(Cc3ccc(Cl)cc3)c(=S)[nH]c2c1)N1CCCC1	i	i	i	i	i	i
SMILES	NR2F2 inh	NCOA3 inh	SRC1 inh	Gli-Sufu antag	NR5A2 inv ag	SRC2 inh
COc1ccc(Br)cc1C(=O)Nc1cccc(-c2nnc(-c3ccco3)o2)c1	i	i	i	71.0	i	i
CCN(CC)S(=O)(=O)c1ccc(OC)c(NC(=O)CC2CCCC2)c1	i	i	i	i	i	i
S=C(Nc1cccc(Cl)c1)OCCN1CCCC12CCC(c1ccccc1)CC2 (centres undefined)	i	nt	nt	nt	nt	nt
N=c1c2c(-c3ccccc3)c(-c3ccccc3)n(Cc3ccco3)c2ncn1CCO	i	63	i	i	i	i
CC1=C(C(=O)OCc2ccc3c(c2)OCO3)C(c2ccc(O)c([N+](=O)[O-])c2)NC(=O)N1 (centres undefined)	i	i	i	i	i	56
CCOC(=O)Nc1ccc2c(c1)N(C(=O)CN1CCN(CCO)CC1)c1ccccc1CC2	i	i	i	i	i	i
CN(C)C(=O)c1ccc(NC(=O)c2cccc(S(=O)(=O)N3CCN(Cc4ccccc4)CC3)c2)cc1	i	i	i	i	i	i
O=C(Nc1ccc2c(c1)OCCO2)C1CC1c1ccccc1 (centres undefined)	i	i	i	i	i	i
O=C(N/N=C/C(Br)=C/c1ccccc1)c1ccncc1	i	i	i	i	i	i
CN(C)CCNc1ccc(CO)c2sc3ccc(O)cc3c(=O)c12	i	i	79	77	i	i
CC(C)(C)c1ccc(Cn2c(=N)n(CC(O)c3ccco3)c3ccccc32)cc1 (centres undefined)	nt	i	i	64.8	i	nt
O=C(NCCc1c[nH]c2ccccc12)OCc1cn(-c2ccc(Cl)cc2)nn1	i	nt	nt	nt	nt	i
NC(=S)n1[nH]c(-c2ccc([N+](=O)[O-])cc2)c(N=Nc2cccc(Cl)c2)c1=O	i	i	i	62	i	i
Nc1ncn([C@@H]2O[C@H](CO)[C@@H](O)[C@H]2O)c(=O)n1	i	79	65	i	75	i
CC(=O)c1ccc(OCCCC(=O)Nc2cc(S(=O)(=O)N(C)C)ccc2C)cc1	i	i	i	i	i	i
O=C(OCc1cn(Cc2cccc(Cl)c2)nn1)N1CCCC1	i	nt	nt	nt	nt	i
CCCN1CCS(=O)(=O)N(Cc2cn(Cc3ccc(F)cc3)nn2)C(C(=O)OC)C1 (centres undefined)	i	nt	nt	nt	nt	i
COc1ccc(CCNC(=O)c2nnn(-c3ccc4c(c3)OCCO4)c2N)cc1OC	93.3	i	i	i	i	55.2
CCCCNC(=O)C1CCCN1C(=O)Nc1cc(Cl)cc(Cl)c1 (centres undefined)	i	nt	nt	nt	nt	i
C=CCOC(=O)N1CCC(NS(=O)(=O)c2ccc3c(c2)CCN3C(C)=O)CC1	i	nt	nt	nt	nt	i
CN(C)CCNc1cccc2sc3ccc(O)cc3c(=O)c12	i	i	i	nt	i	i
CCOC(=O)C1(Cc2ccc(OC)cc2)CCN(C(=O)c2sc(C)nc2C)CC1	i	i	i	i	i	i
COc1cccc(Cn2c(NCC(C)C)nc3c2c(=O)n(C)c(=O)n3C)c1	i	i	i	i	i	i
COC(=O)[C@@H](Cc1ccccc1)N[C@H](/C=C/c1ccccc1)[C@@H](O)Cc1ccccc1	i	nt	nt	nt	nt	i
CCCCN(CC)Cc1ccc(CNC(=S)Nc2ccc(C)cc2Cl)o1	i	i	i	i	i	53
CCN(CC)S(=O)(=O)c1ccc(/C=C/C(=O)O)cc1	i	i	i	i	i	i
CC(=NNC(=S)Nc1ccc(C)cc1)c1ccccn1	i	67.7	70.4	i	i	i
COc1ccc(CCNC(=O)c2ccc(CS(=O)(=O)c3ccc(C)cc3)o2)cc1OC	i	i	i	i	i	i
